Most compounds without a hit are left out; they make up all but 2.6% or so of the library.
GALC G270D up – A Novel Cell-Based Assay to Identify Small Molecules for B -Galactocerebrosidase. actives 0.1% (n = 45,000). P54803. AID 1159614, 2016. Potency, µM (top dose mostly 57.5 µM), hits mostly activators. 145M-Twi-hGALC-G270D cells (Twitcher mouse brain line with human GALC G270D), HMU-beta-Gal fluorescence, 48 h; also: 0% is about no effect; nearly all actives have a fitted effect of over 65% in size
Target sequence (P54803 whole entry G286D): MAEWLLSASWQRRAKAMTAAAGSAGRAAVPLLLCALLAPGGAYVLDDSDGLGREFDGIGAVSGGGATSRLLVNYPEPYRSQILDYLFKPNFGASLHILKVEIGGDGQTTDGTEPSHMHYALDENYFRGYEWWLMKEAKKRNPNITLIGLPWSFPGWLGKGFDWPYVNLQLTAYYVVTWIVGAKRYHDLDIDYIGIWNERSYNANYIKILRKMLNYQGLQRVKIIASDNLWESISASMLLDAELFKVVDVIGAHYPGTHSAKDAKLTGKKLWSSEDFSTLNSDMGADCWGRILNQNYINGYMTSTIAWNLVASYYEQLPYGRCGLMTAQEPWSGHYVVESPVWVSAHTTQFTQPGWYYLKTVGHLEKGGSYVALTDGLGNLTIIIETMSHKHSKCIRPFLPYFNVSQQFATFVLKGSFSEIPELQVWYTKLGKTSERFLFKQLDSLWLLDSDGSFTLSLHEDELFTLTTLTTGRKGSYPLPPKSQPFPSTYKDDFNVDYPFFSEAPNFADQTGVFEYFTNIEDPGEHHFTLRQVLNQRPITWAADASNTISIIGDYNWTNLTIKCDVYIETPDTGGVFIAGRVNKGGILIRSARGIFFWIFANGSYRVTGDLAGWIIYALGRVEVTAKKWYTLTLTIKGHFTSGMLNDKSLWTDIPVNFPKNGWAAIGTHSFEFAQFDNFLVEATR
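Fluorescence readout: HMU-β-gal cleavage by mutant GALC (0.1 mM final, citrate/phosphate pH 5.2 with 1 mg/mL taurocholate), stopped with carbonate/bicarbonate plus Triton X-100. Cells: murine Twitcher 145M-Twi expressing human G270D GALC; qHTS for activators.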
pS6 MEF inh – Acumen qHTS Assay for Inhibitors of the mTORC1 Signaling Pathway in MEF (Tsc2-/-, p53-/-) Cells: Sytravon; Potency, µM (doses to about 38.3 µM), for inactives: top-dose activity change, negative = inhibition, usual class: inhibitors; Tsc2-/- p53-/- MEF, phospho-rpS6 immunofluorescence/PI, 24 h; actives 0.78% (n = 44,000);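 also: plate controls were DMSO for no effect and rapamycin for full effect; nearly all actives have a fitted effect of over 50% in size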
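Tsc2-/-, p53-/- mouse embryonic fibroblasts (empty-vector line) exposed to compound 24 hrs at 37 C, fixed, immunostained for phospho-rpS6 and counterstained with propidium iodide. Acumen laser scanning gives % positive cells from Alexa 488/PI ratio, thresholded using 7.5 nM rapamycin; PI count gives viability.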
S16 F2sN tox – Cell viability qHTS assay in S16 Pmp22-F2sN cells | S16 Pmp22-F2sN Schwann cells viability, CellTiter-Glo, 24 h | Potency, µM (series often up to 57.5 µM), for inactives: at the highest dose activity change, negative = cytotoxicity, most hits filed as cytotoxic | actives 0.48% (n = 43,000) | AID 1508642, 2021; also: % is scaled to controls: 0 for no effect and ±100 for the full control effect; nearly all actives have a fitted effect of over 65% in size
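Rat S16 Schwann reporter line, 24 h treatment with library compounds delivered at 23 nL per well. Cell viability by CellTiter-Glo luminescence.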
OvCa metastasis – Primary qHTS assay for Inhibitors of ovarian cancer metastasis using an organotypic tumor microenvironment (TME) model; SKOV3ip1-GFP adhesion/invasion on 3D omental model, fluorescence; Potency, µM (top dose mostly 45.8 µM), without a hit: at the highest dose activity change, negative = inhibition, hits mostly inhibitors; actives 0.1% (n = 46,000); AID 1963576, 2024;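 also: plate controls were DMSO wells for no effect and tomatine positive control wells for full effect; nearly all actives have a fitted effect of over 65% in size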
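A 3D layer of primary human omental fibroblasts, mesothelial cells, fibronectin and collagen I, grown 48 hr, received SKOV3ip1-GFP cells in serum-free medium plus compounds at 0.36-46 umol/L. After 2 hr RT and 16 hr 37 C, fixed adherent GFP cells were counted; normalized to DMSO and tomatine.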
PMP22 txn prim – Cell-based coincidence reporter assay to measure PMP22 gene transcription in S16 Pmp22-F2sN cells - Primary screen. Potency, µM (series often up to 57.5 µM), inactives show top-dose activity change, negative = inhibition, usual class: inhibitors. S16 Pmp22-F2sN Schwann cells (luciferase reporters placed in the Pmp22 gene), FLuc/NLuc coincidence luminescence, 24 h. actives 2% (n = 43,000); active = clear falling dose curves in both reporters; inconclusive = both reporters move, but less clearly or upward; inactive = either reporter flat; the % is the NLuc reporter signal; also: % is scaled to controls: 0 for no effect and ±100 for the full control effect
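Schwann cells carrying the coincidence reporter were exposed to library compounds for 24 h at 37C, then lysed and read for FLuc and, after quenching, NLuc luminescence on a CCD imager.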
Numbers without * were called inactive; i = inactive; ? = inconclusive; . = no result shown. Unless noted, calls follow the shape of the dose curve; as a rule, active = well fitted curve in the direction sought with a large enough effect; inconclusive = small, poorly fitted or top-dose-only effect, or another doubt; inactive = no such curve, though single readings can be large; an effect the other way counts as inactive or inconclusive. Potency is read from the fitted curve at half-maximal effect.

SMILES	GALC G270D up	pS6 MEF inh	S16 F2sN tox	OvCa metastasis	PMP22 txn prim
CCCS(=O)(=O)c1ncc(Cl)c(C(=O)N2CCN(c3ccc(OC)cc3)CC2)n1	i	?	5µM*	i	6µM*
CCNc1nc2c(c(=O)n(C)c(=O)n2C)n1Cc1ccc(F)cc1	i	?	?	-1%	?
CN(c1ncccc1CNc1nc(Nc2ccc3c(c2)CC(=O)N3)ncc1C(F)(F)F)S(C)(=O)=O	.	.	.	24%	.
CCOC(=O)N1CCN(Cc2nc3cc(NC(=O)c4ccccc4OC)ccc3n2C(C)C)CC1	i	-17%	?	?	?
NS(=O)(=O)OC[C@@H]1C[C@@H](n2ccc3c(N[C@H]4CCc5ccccc54)ncnc32)C[C@H]1O	.	.	.	-7%	.
COc1ccc(-c2c(C)c3ccc(O)c(CN4CCCC(C)C4)c3oc2=O)cc1OC (centres undefined)	20µM*	-20%	-15%	1%	-8%
CCNC(=O)Nc1ccc(-c2nc3c(c(N4CCOC[C@H]4C)n2)CCN(C2COC2)C3)cc1	.	.	.	-5%	.
CCc1ccc(OCC(=O)Nc2ccc3oc(-c4ccc(OC)cc4)nc3c2)cc1	i	13µM*	17%	-2%	-10%
Cc1ccc(NC(=O)c2cc(-c3ccc(Br)s3)nc3ccccc23)cc1F	i	-9%	32µM*	-2%	?
COc1ccc(CCN2C(=O)c3[nH]nc(-c4ccccc4O)c3C2c2cccc(OC)c2)cc1 (centres undefined)	i	15µM*	?	-31%	?
CCCn1c(=N)c(C(=O)NCC2CCCO2)cc2c(=O)n3cc(C)ccc3nc21 (centres undefined)	13µM*	-3%	8%	-2%	?
Cc1cc(Nc2cccc(C(F)(F)F)c2)nc2ccc(NC(=O)c3cccnc3)cc12	i	?	?	11µM*	?
CCOc1ccccc1CNCc1c(C(=O)O)n(Cc2ccccc2)c2cc(OC)ccc12	i	-11%	0%	i	5%
COc1ccccc1Nc1nn2c(=O)c3ccc(C(=O)NCc4cccs4)cc3nc2s1	i	-5%	7.9µM*	i	10µM*
CC1=C(C(=O)Nc2cc3cn[nH]c3cc2F)C(c2ccc(C(F)(F)F)cc2)CC(=O)N1 (centres undefined)	.	.	.	5%	.
Cc1ccccc1C(C(=O)NC1CCCCC1)N(C(=O)CNc1ccc(C#N)cc1)c1cccc(F)c1 (centres undefined)	.	.	.	0%	.
Cc1cnc(Nc2ccc(CN3CCOCC3)cc2)nc1Nc1cccc(S(=O)(=O)NC(C)(C)C)c1	.	.	.	-23%	.
COc1ccc(/C=C/C(=O)Nc2ccc3nc4c(c(Nc5ccccc5OC)c3c2)CCCC4)cc1	i	2.3µM*	?	1.3µM*	?
CCOc1ccc(Cc2cc([C@@H]3O[C@H](CO)[C@@H](O)[C@H](O)[C@@H]3O)ccc2Cl)cc1	.	.	.	-2%	.
Cc1cccc(Nc2nc(Nc3cccc(C)c3)nc(N3CCOCC3)n2)c1	i	1.2µM*	-23%	-15%	?
COc1ccc(CNC(=O)Cn2c(=O)nc(-c3ccccc3F)c3cc(Cl)ccc32)cc1	i	0%	5%	11µM*	?
Cc1cc(C)c(-c2n[nH]c3c2C(c2ccccc2F)N(Cc2ccco2)C3=O)c(O)c1 (centres undefined)	i	13µM*	-15%	-22%	?
O=C(CCCCCCC(=O)Nc1ccc([C@H]2O[C@@H](CSc3nc(-c4ccccc4)c(-c4ccccc4)o3)C[C@@H](c3ccc(CO)cc3)O2)cc1)NO	.	.	.	-15%	.
C#CCN1C(=O)C(O)(CC(=O)c2ccc(OC)c(OC)c2)c2cc(Br)ccc21 (centres undefined)	i	5.2µM*	?	?	?
CCc1cncnc1N1CCN(Cc2nc3ccc(C(F)(F)F)cc3[nH]2)CC1	.	.	.	-14%	.
SMILES	GALC G270D up	pS6 MEF inh	S16 F2sN tox	OvCa metastasis	PMP22 txn prim
O=C(CC12CC3CC(CC(C3)C1)C2)Nc1cccc2nc(NCCNCCO)ccc12	.	.	.	17%	.
Cc1ccc(Cn2c(=O)n(Cc3ccccc3)c(=O)c3c(C)c(C)sc32)cc1	i	3%	-8%	i	-6%
O=C(O)c1cccnc1Nc1cccc(C(F)(F)F)c1	i	.	.	17%	.
COc1ccc(/C=C/C(=O)Nc2ccc3nc4c(c(Nc5ccc(OC)c(OC)c5)c3c2)CCCC4)cc1	i	3.7µM*	?	5µM*	?
COc1ccc(C2c3c(-c4c(C)cc(C)cc4O)n[nH]c3C(=O)N2Cc2ccco2)cc1 (centres undefined)	?	?	-1%	?	?
CC(CNc1nc2ccccc2c2nc(-c3ccccc3)nn12)c1ccccc1 (centres undefined)	25µM*	-3%	25%	i	11%
COc1ccc(Nc2c3c(nc4ccc(NC(=O)/C=C/c5cc(OC)c(OC)c(OC)c5)cc24)CCCC3)cc1OC	i	2.1µM*	11µM*	-9%	?
CCc1c(C)sc2c1CCN(Cc1cccc(OC)c1)C2c1ccccc1 (centres undefined)	i	1%	?	8%	9.5µM*
O=Cc1ccc(O)c(O)c1O	i	.	.	.	.
CCCN1C(=O)C(O)(CC(=O)c2ccc(C(C)C)cc2)c2ccccc21 (centres undefined)	i	13µM*	?	-8%	-15%
COc1ccc(C(=O)Nc2cc3cc(Cl)ccc3oc2=O)cc1OC	i	0%	1%	-16%	-18%
CCOC(=O)COc1ccc(F)cc1C(=O)c1ccn2nc(-c3ccc(C)cc3)cc2n1	i	1%	?	i	-3%
COc1ccc(Cn2c(C(=O)O)c(CNCc3ccccc3F)c3ccc(OC)cc32)cc1	i	12µM*	?	i	?
CN[C@@H](C)C(=O)N[C@H]1CN(C(=O)CC(C)C)CC[C@H]2CC[C@@H](C(=O)NC(c3ccccc3)c3ccccc3)N2C1=O	.	.	.	-5%	.
Cc1ccc(O)c(C(CC(=O)NCC2(c3ccccc3)CCCC2)c2ccccc2)c1 (centres undefined)	i	18µM*	?	?	?
O=C(CC1(O)C(=O)N(CCc2ccccc2)c2ccc(Br)cc21)c1ccccc1O (centres undefined)	i	18µM*	?	-8%	?
COc1ccc(NS(=O)(=O)c2ccc(N3CCCCS3(=O)=O)cc2)cc1Cl	i	-10%	?	11%	7.3µM*
CCCCN(C)CC(O)Cn1cc(/C=C/C(=O)c2ccc(OC)c(OC)c2)c2ccccc21 (centres undefined)	32µM*	?	-24%	-22%	?
O=C(C=CC=Cc1ccc2c(c1)OCO2)N1CCCCC1	.	.	.	-25%	.
COC(=O)CN1C(=O)C(O)(CC(=O)c2ccc(F)cc2)c2ccccc21 (centres undefined)	i	?	?	5%	-28%
